Results filed as inconclusive are left out. Calls of active or inactive are those of the source. The call rests on the fitted dose curve; in most records, active means well fitted inhibition curve with a large enough effect in the repeat runs; inconclusive means weak or mixed curves; inactive means flat fitted curve, though single readings scatter.
On the % scale 0 is the no-effect control and ±100 the full control effect.

For this experiment, the target named is Luciferin 4-monooxygenase (Photinus pyralis) (UniProt P08659). Description: qHTS assay to identify small molecule inhibitors of firefly luciferase (AID 1224835). Further: nearly all actives have a fitted effect of over 25% in size. Particulars: purified P. pyralis luciferase, luminescence inhibition; series mostly up to 115 µM; activity change, negative = inhibition: at the top concentration. From the text: U.S. Tox21 Program National Center for Advancing Translational Sciences [NCATS] NIH Chemical Genomics Center [NCGC] U.S. Environmental Protection Agency [EPA] National Institutes of Environmental Health Sciences [NIEHS] National Toxicology Program [NTP] U.S. Food and Drug Administration [FDA] Tox21 Assay Overview: Firefly (Photinus pyralis) luciferase is one of the most commonly used transcriptional reporters. Firefly luciferase reporter-gene assays are generally considered one of the most sensitive assay types (Wood, 1995; Wood, 1998). However, it was initially observed, in 1991, by Thompson et al., that compounds that resemble the substrates of firefly luciferase (FLuc) can act as competitive inhibitors of the enzyme, and that these compounds, upon interaction with luciferase in the cell, can actually stabilize the protein and increase its half-life. Previous profiling work by other groups to determine the prevalence of compounds that affect FLuc enzymatic activity (PubChem AID 411) identified that ~3% of the MLSMR library (then at ~72K) inhibited FLuc. […] Thus the Tox21 10K library is profiled for activity against FLuc using a biochemical assay of purified FLuc and KM concentrations of FLuc substrates (D-luciferin and ATP).
Luciferin 4-monooxygenase (Photinus pyralis), sequence (P08659 whole entry, looked up): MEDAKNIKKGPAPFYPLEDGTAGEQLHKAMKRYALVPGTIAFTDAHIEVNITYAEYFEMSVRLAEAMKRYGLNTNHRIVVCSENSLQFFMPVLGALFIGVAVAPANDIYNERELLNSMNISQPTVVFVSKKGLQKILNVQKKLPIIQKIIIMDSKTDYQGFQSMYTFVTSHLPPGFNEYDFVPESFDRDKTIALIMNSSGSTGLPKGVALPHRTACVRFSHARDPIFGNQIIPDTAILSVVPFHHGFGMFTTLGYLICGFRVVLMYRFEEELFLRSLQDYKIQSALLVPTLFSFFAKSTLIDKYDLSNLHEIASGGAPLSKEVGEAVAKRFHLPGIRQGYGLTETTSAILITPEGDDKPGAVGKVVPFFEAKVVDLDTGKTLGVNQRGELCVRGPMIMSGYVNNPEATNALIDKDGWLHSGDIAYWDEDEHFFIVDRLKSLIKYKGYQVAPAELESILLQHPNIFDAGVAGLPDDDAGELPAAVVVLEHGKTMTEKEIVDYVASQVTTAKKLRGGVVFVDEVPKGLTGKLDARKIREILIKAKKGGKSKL
These assay plates were then treated with 23nL of compound or DMSO using a Kalypsys pin tool, which allows for delivery of a 6-point interplate titration of each compound to the assay plate (quantitative HTS.) 1 uL of firefly luciferase mix (containing 50 mM Tris acetate, pH 7.6, 0.04 uM P. pyralis luciferase, 0.01% Tween, 0.05% BSA and dH2O) was then delivered by FRD to each well. Luciferase activity was then measured using a ViewLux CCD imager.
On the technique in general: qHTS replaces the single test concentration by a dilution series.
Consider `CCN(C(=O)N(CC)c1ccccc1)c1ccccc1`, for which the “activity change, negative = inhibition” value was 0.896% (inactive).
In the case of `Cc1nc(-c2ccc3c(c2)CCN(CCC2CCC(NC(=O)/C=C/c4ccc(F)cc4)CC2)CC3)no1` (stereo not given), the “activity change, negative = inhibition” value is 0.0687% [at 52.9 µM] (inactive).
The same measure, in the same setting: the value for `Cc1cc(N)c(S(=O)(=O)O)cc1Cl` was -9.4% (inactive).
For the molecule `O=Cc1cc(O)ccc1Br`, the Potency is 57.2 µM (active).
Still for that read-out and setting: the value for `[Cl][Bi]([Cl])([c]1ccccc1)([c]1ccccc1)[c]1ccccc1` was 12.6 µM (active).
Regarding `CCOc1nc2cccc(C(=O)OC(C)OC(=O)OC3CCCCC3)c2n1Cc1ccc(-c2ccccc2-c2nn[nH]n2)cc1` (stereo not given), the Potency was 56.4 µM (active).
On to `C/C(=C(/OCCOc1ccc(Cl)cc1)c1ccc(Cl)cc1Cl)n1ccnc1`, for which the “activity change, negative = inhibition” value was 0.489% [at 52.9 µM] (inactive).
The same measure, in the same setting: under `O=C(c1ccc(F)cc1)C1CCN(CCn2c(=O)[nH]c3ccccc3c2=O)CC1` stands 0.743% [at 52.9 µM] (inactive); under `Cc1cc(O)c(C(C)(C)C)cc1Sc1cc(C(C)(C)C)c(O)cc1C`, 4.97% (inactive).
Same read-out and setting: under `C[C@@H](NCCCc1cccc(C(F)(F)F)c1)c1cccc2ccccc12` stands 2.86% [at 52.9 µM] (inactive); under `CCCCN1C(=O)[C@@H]([C@H](O)C2CCCCC2)NC(=O)C12CCN(Cc1ccc(Oc3ccc(C(=O)O)cc3)cc1)CC2`, 7.38% (inactive).
Same read-out and setting: under `CS(=O)(=O)CCNCc1ccc(-c2ccc3ncnc(Nc4ccc(OCc5cccc(F)c5)c(Cl)c4)c3c2)o1` stands -4.11% [at 52.9 µM] (inactive); under `Cc1[nH]cnc1C[C@H]1CCc2c(C)c3ccccc3n2C1=O`, 0.653% (inactive).
On to `C[n+]1ccn(Cc2ccccc2)c1`, for which the “activity change, negative = inhibition” value was -1.41% (inactive).
Take `O=C1c2c(O)ccc(Nc3ccc(CCO)cc3)c2C(=O)c2c([N+](=O)[O-])ccc(O)c21`: the Potency was 17.8 µM (active).
Turning to `OCCN1CCN(CC/C=C2/c3ccccc3Sc3ccc(C(F)(F)F)cc32)CC1`, the “activity change, negative = inhibition” value is 2.27% [at 52.9 µM] (inactive).
Take `CCOc1ccc2nc3cc(N)ccc3c(N)c2c1`: the “activity change, negative = inhibition” value was -14.9% [at 52.9 µM] (inactive).
The same measure, in the same setting: the value for `Clc1ccccc1C(c1ccccc1)(c1ccccc1)n1ccnc1` was 4.8% [at 52.9 µM] (inactive).
The same measure, in the same setting: under `Cc1ccc(-n2nc(C(C)(C)C)cc2NC(=O)Nc2ccc(OCCN3CCOCC3)c3ccccc23)cc1` stands -10.8% [at 52.9 µM] (inactive).
`CCCCCCCCCOC(=O)c1ccc(O)cc1`: the Potency is 70 µM (active).
As for `Oc1ccc(C2(c3ccc(O)cc3)CC3CC2C2CCCC32)cc1` (stereo not given), the “activity change, negative = inhibition” value is 3.22% (inactive).
With `Nc1ccc2c3c(cccc13)-c1ccccc1-2`, the Potency is 22.7 µM (active).
With `CC(C)c1ccc2c(c1)CC[C@H]1[C@](C)(CN)CCC[C@]21C`, the “activity change, negative = inhibition” value was -3.11% (inactive).
Take `C=C(C)C(=O)OCC(O)COc1ccc(C(C)(C)c2ccc(OCC(O)COC(=O)C(=C)C)cc2)cc1` (stereo not given): the “activity change, negative = inhibition” value was -2.92% (inactive).
Same read-out and setting: under `NC(=O)CC[C@@H]1NC(=O)[C@H](Cc2ccccc2)NC(=O)[C@H](Cc2ccc(O)cc2)NC(=O)CCSSC[C@@H](C(=O)N2CCC[C@H]2C(=O)N[C@@H](CCCN=C(N)N)C(=O)NCC(N)=O)NC(=O)[C@H](CC(N)=O)NC1=O` stands -0.108% [at 52.9 µM] (inactive).
Regarding `CCCCCCCCCCCC[N+](C)(C)CCCCCCCCCCCC`, the Potency is 79.6 µM (active).
Take `O=C(O)c1cc(O)c2c(c1)C(=O)c1cccc(O)c1C2=O`: the “activity change, negative = inhibition” value was -2.33% (inactive).
Turning to `CCCCCCCC[P+](CCCCCCCC)(CCCCCCCC)CCCCCCCC`, the Potency was 62.9 µM (active).
In the case of `Cn1cc(C(=O)[C@@H]2CCc3nc[nH]c3C2)c2ccccc21`, the “activity change, negative = inhibition” value was -0.439% [at 52.9 µM] (inactive).
Consider `O=C1Cc2cc(CCN3CCN(c4nsc5ccccc45)CC3)c(Cl)cc2N1`, for which the “activity change, negative = inhibition” value is -0.741% [at 52.9 µM] (inactive).
Consider `CCN(CCC#N)c1ccc(N=Nc2c(Cl)cc([N+](=O)[O-])cc2Cl)cc1`, for which the Potency is 63.3 µM (active).
In the case of `O=C(Nc1cccc(Cl)c1)OCC#CCCl`, the Potency was 44.8 µM (active).
Same read-out and setting: under `CCCCCCCCn1sc(Cl)c(Cl)c1=O` stands 3.56 µM (active); under `O=C(N/N=C/c1ccccc1O)c1ccncc1`, 27.5 µM (active).
`CC(=O)N1CCN(c2ccc(OC[C@H]3CO[C@](Cn4ccnc4)(c4ccc(Cl)cc4Cl)O3)cc2)CC1`: the “activity change, negative = inhibition” value was 6.15% (inactive).
On the same count and under the same terms, under `CN(C)[C@@H]1C(=O)C(C(N)=O)=C(O)[C@@]2(O)C(=O)C3=C(O)c4c(O)cccc4C[C@H]3C[C@@H]12` stands -0.221% [at 52.9 µM] (inactive).
The same measure, in the same setting: the value for `Cc1cc2c(cc1C(F)(F)F)N(C(=O)Nc1ccc(Oc3cccnc3C)nc1)CC2` was 0.0371% (inactive); that for `CC[C@H]1O[C@]2(CC[C@@H]1C)C[C@@H]1C[C@@H](C/C=C(\C)C[C@@H](C)/C=C/C=C3\CO[C@@H]4[C@H](O)C(C)=C[C@@H](C(=O)O1)[C@]34O)O2` was -2.15% (inactive).
For `Nc1c2ccccc2nc2ccccc12`, the Potency result is “inactive”.
Regarding `CCC(Cl)C(Cl)C(Cl)CC(Cl)C(Cl)C(C)Cl` (stereo not given), the “activity change, negative = inhibition” value is 1.08% (inactive).

The values are drawn from PubChem BioAssay (Tox21).
